# About 410 targets per protein were measured; listed, in parts, are those with the strongest signals and a random draw of the rest.
# B1: PX9961V-pdi-562-26-562 (Parabacteroides distasonis) (protein)
# chain: EIFSEITTDNYYQNSNNIYAALVNNYAKAFSTGWSDARYFLQEVTADQLMIPTRGKHGYNGGEYVRLHEHKWTVEENFVYNGWAAPFQGIALCNNTLSDFENLDFSTFKLTEETKNEYIAELRALRVWNYMFLIDFFRHVPIVTDIEEVKAQSTPLEVFNFMESELLAILPDLPKNRGVSRFDQAGVASILVRLYLNAEKWIGISKYDECEQMAQAILDGKYGEYSIDPDYRGPFRSGINGYRSKENIMEFAIKKNYFEASWLYNMWMHYQDRYSLDNDWQGWNGGNLAPSRDLYGNLYQDKLGMPFEKFPDGDIRKKAFRVISNDGDYEGFFLMGTQYKFDYEKGYGFTDEVITGTEEYNGKPLVYVDQVGRFSEGETGLAKGSHVIYGEENTGYRLIKFPWLPQSKDLFQMNSIPEIRLAEIYYSLAECKYRSGDKIGAARLLDVVRKRYYKAEDWSKFSYESNISKLTDDEFVDELGREFIGERHRRIDLIRWNRFSEGAWWDKTPDATNQDVFPIPYRALNANPLLKQTTAGF
# Assays:
# Test in all cases: glycan array binding signal (z-score within array); higher = stronger binding
# Details in all cases: glycan notation: IUPAC condensed, linker removed
# [1] = molecular target: Gal(b1-4)GlcNAc(b1-3)Gal(b1-4)[Fuc(a1-3)]GlcNAc(b1-3)Gal(b1-4)[Fuc(a1-3)]GlcNAc
# In short: (§1)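 Columns mapping to the same glycan were averaged after glycan names were converted to IUPAC-condensed notation. The data come from 3228 arrays in the Consortium for Functional Glycomics database, limited to those with an available protein sequence. Binding is reported as a within-array Z-score averaged across arrays of one protein sequence and across linkers.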
# [2] = molecular target: Gal(b1-4)GlcNAc(b1-3)[Fuc(a1-3)GlcNAc(b1-6)]Gal(b1-4)Glc
# In short: as §1
# [3] = molecular target: Gal3S(b1-4)GlcNAc
# In short: as §1
# [4] = molecular target: GalNAc(a1-3)GalNAc(b1-3)Gal(a1-4)Gal(b1-4)Glc
# In short: as §1
# [5] = molecular target: GalNAc(b1-3)Gal(a1-4)Gal(b1-4)GlcNAc
# In short: as §1
# [6] = molecular target: GlcNAc(b1-2)Man(a1-3)[GlcNAc(b1-4)][GlcNAc(b1-2)Man(a1-6)]Man(b1-4)GlcNAc(b1-4)[Fuc(a1-6)]GlcNAc
# In short: as §1
# [7] = molecular target: GlcNAc(b1-2)[GlcNAc(b1-4)]Man(a1-3)[GlcNAc(b1-4)][GlcNAc(b1-2)Man(a1-6)]Man(b1-4)GlcNAc(b1-4)GlcNAc
# In short: as §1
# [8] = molecular target: GlcNAc(b1-3)Gal(b1-4)GlcNAc(b1-3)[GlcNAc(b1-3)Gal(b1-4)GlcNAc(b1-3)]GalNAc
# In short: as §1
# [9] = molecular target: GlcNAc(b1-3)GalNAc
# In short: as §1
# [10] = molecular target: GlcNAc(b1-4)GlcNAc(b1-4)GlcNAc(b1-4)GlcNAc(b1-4)GlcNAc
# In short: as §1
# [11] = molecular target: Man(a1-3)[Man(a1-6)]Man
# In short: as §1
# [12] = molecular target: Neu5Ac(a2-3)Gal
# In short: as §1
# [13] = molecular target: Neu5Ac(a2-3)Gal(b1-3)GalNAc(b1-3)Gal(a1-4)Gal(b1-4)Glc
# In short: as §1
# [14] = molecular target: Neu5Ac(a2-3)Gal(b1-3)GlcNAc(b1-2)Man(a1-3)[GlcNAc(b1-4)][Neu5Ac(a2-3)Gal(b1-3)GlcNAc(b1-2)Man(a1-6)]Man(b1-4)GlcNAc(b1-4)GlcNAc
# In short: as §1
# [15] = molecular target: Neu5Ac(a2-3)Gal(b1-3)[Fuc(a1-4)]GlcNAc
# In short: as §1
# [16] = molecular target: Neu5Ac(a2-3)Gal(b1-4)GlcNAc(b1-3)Gal(b1-4)GlcNAc
# In short: as §1
# [17] = molecular target: Neu5Ac(a2-3)Gal(b1-4)GlcNAc(b1-3)Gal(b1-4)GlcNAc(b1-3)Gal(b1-4)GlcNAc
# In short: as §1
# [18] = molecular target: Neu5Ac(a2-3)Gal(b1-4)GlcNAc(b1-3)Gal(b1-4)GlcNAc(b1-3)GalNAc
# In short: as §1
# [19] = molecular target: Neu5Ac(a2-3)Gal(b1-4)[Fuc(a1-3)]GlcNAc(b1-6)[Neu5Ac(a2-3)Gal(b1-3)]GalNAc
# In short: as §1
# [20] = molecular target: Neu5Ac(a2-6)Gal(b1-4)Glc
# In short: as §1
# [21] = molecular target: Neu5Ac(a2-6)Gal(b1-4)GlcNAc(b1-2)Man(a1-3)[GlcNAc(b1-4)][Neu5Ac(a2-6)Gal(b1-4)GlcNAc(b1-2)Man(a1-6)]Man(b1-4)GlcNAc(b1-4)GlcNAc
# In short: as §1
# [22] = molecular target: Neu5Ac(a2-6)Gal(b1-4)GlcNAc(b1-2)Man(a1-3)[Man(a1-6)]Man(b1-4)GlcNAc(b1-4)GlcNAc
# In short: as §1
# [23] = molecular target: Neu5Ac(a2-6)Gal(b1-4)GlcNAc(b1-6)[Gal(b1-3)]GalNAc
# In short: as §1
# [24] = molecular target: Neu5Ac(a2-8)Neu5Ac(a2-3)Gal(b1-3)GalNAc(b1-4)[Neu5Ac(a2-3)]Gal(b1-4)Glc
# In short: as §1
# [25] = molecular target: Neu5Ac(a2-8)Neu5Ac(a2-3)Gal(b1-4)GlcNAc
# In short: as §1
# [26] = molecular target: Neu5Gc(a2-3)Gal(b1-4)GlcNAc
# In short: as §1
# [27] = molecular target: Neu5Gc(a2-3)Gal(b1-4)GlcNAc(b1-3)Gal(b1-4)GlcNAc(b1-2)Man(a1-3)[Neu5Gc(a2-3)Gal(b1-4)GlcNAc(b1-3)Gal(b1-4)GlcNAc(b1-2)Man(a1-6)]Man(b1-4)GlcNAc(b1-4)GlcNAc
# In short: as §1
# [28] = molecular target: Neu5Gc(b2-6)Gal(b1-4)GlcNAc
# In short: as §1
binder,measurement,setting,value
B1,glycan array binding signal (z-score),[1],-0.412
same,glycan array binding signal (z-score),[2],-0.429
same,glycan array binding signal (z-score),[3],-0.447
same,glycan array binding signal (z-score),[4],-0.432
same,glycan array binding signal (z-score),[5],-0.339
same,glycan array binding signal (z-score),[6],-0.145
same,glycan array binding signal (z-score),[7],-0.324
same,glycan array binding signal (z-score),[8],-0.471
same,glycan array binding signal (z-score),[9],-0.21
same,glycan array binding signal (z-score),[10],0.049
same,glycan array binding signal (z-score),[11],-0.443
same,glycan array binding signal (z-score),[12],-0.711
same,glycan array binding signal (z-score),[13],-0.516
same,glycan array binding signal (z-score),[14],0.213
same,glycan array binding signal (z-score),[15],-0.598
same,glycan array binding signal (z-score),[16],-0.53
same,glycan array binding signal (z-score),[17],-0.516
same,glycan array binding signal (z-score),[18],-0.319
same,glycan array binding signal (z-score),[19],2.66
same,glycan array binding signal (z-score),[20],-0.644
same,glycan array binding signal (z-score),[21],-0.373
same,glycan array binding signal (z-score),[22],-0.231
same,glycan array binding signal (z-score),[23],-0.27
same,glycan array binding signal (z-score),[24],-0.606
same,glycan array binding signal (z-score),[25],-0.574
same,glycan array binding signal (z-score),[26],0.017
same,glycan array binding signal (z-score),[27],-0.054
same,glycan array binding signal (z-score),[28],-0.322

# — the supplement of paper PMC8728848
